G9a inh = blocks human histone lysine methyltransferase G9a | AID 504332 | G9a H3K9 monomethylation, AlphaScreen, 2 h | hit rate 8.8% among 350,000 | Potency, µM (highest dose often 102 µM), inactives show top-dose activity, negative = inhibition, most hits filed as inhibitors; also: potency is read from the fitted curve at half-maximal effect; % is scaled to controls: 0 for no effect and ±100 for the full control effect; nearly all actives have a fitted effect of over 75% in size
Target sequence (Q96KQ7 913-1193 limits assumed): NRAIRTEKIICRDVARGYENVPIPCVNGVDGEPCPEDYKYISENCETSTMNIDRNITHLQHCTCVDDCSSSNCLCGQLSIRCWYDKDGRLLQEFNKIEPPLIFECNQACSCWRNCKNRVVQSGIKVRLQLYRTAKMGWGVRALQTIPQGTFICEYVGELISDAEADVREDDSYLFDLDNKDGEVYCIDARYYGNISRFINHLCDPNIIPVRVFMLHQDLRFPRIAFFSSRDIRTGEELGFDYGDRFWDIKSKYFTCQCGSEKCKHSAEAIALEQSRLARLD
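Using a bead-based AlphaScreen, monomethylated H3K9 product from 2 h room-temperature reactions (G9a 20 nM, peptide 500 nM, SAM 20 uM) was detected with 0.5 ug/mL rabbit anti-H3K9me1 antibody.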
BAZ2B inh = BAZ2B (human) inhibition. Q9UIF8. AlphaScreen BAZ2B-H3K14Ac peptide displacement. Potency, µM (highest dose often 114 µM), inactives show at the top dose activity change, negative = inhibition, hits mostly inhibitors. hit rate 4.4% among 360,000. AID 504333; also: potency is read from the fitted curve at half-maximal effect; % is scaled to controls: 0 for no effect and ±100 for the full control effect; nearly all actives have a fitted effect of over 60% in size
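AlphaScreen luminescence quantifies BAZ2B engagement of H3K14Ac peptide; the protein and biotinylated peptide are both at 50 nM final, buffer PBS pH 7.4 with 0.01% Tween-20, all steps at room temperature.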
HP1b chromo inh = HP1-beta chromodomain-methylated histone interaction inhibition. AlphaScreen HP1-beta / biotin-H3K9me3 peptide binding. Potency, µM (titrated, usually from 114 µM), without a hit: at the highest dose activity change, negative = inhibition, hits mostly inhibitors. hit rate 0.56% among 390,000. AID 540317; also: potency is read from the fitted curve at half-maximal effect; nearly all actives have a fitted effect of over 70% in size
Target sequence (P83916 whole entry, looked up): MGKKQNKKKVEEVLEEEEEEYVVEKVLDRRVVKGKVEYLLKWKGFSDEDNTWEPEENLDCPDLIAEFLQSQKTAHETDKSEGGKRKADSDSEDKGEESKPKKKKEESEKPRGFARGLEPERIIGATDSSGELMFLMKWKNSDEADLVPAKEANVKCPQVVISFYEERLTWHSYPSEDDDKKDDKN
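HP1-beta protein (50 nM final) preincubated 30 min at room temperature with biotinylated H3(1-18)K9me3 peptide (50 nM) in PBS pH 7.4, 0.01% Tween-20, then compound added for 30 min. AlphaScreen streptavidin donor/nickel chelate acceptor beads (10 ug/mL final), 30 min dark, luminescence read.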
CtBP-E1A blk = CtBP/E1A binding inhibition | hit rate 0.49% among 340,000 | AlphaScreen GST-E1A/His-CtBP binding, 1536-well; stronger effect = lower value | activity change, % (concentration not given with the values); in the data active = activity change below about -65%; inconclusive = mostly about -30% to -63%; also: % is scaled to controls: 0 for no effect and ±100 for the full control effect
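AlphaScreen with 125 nM GST-E1A and 125 nM His-CtBP (5X stocks) in Tris pH 8.0, 300 mM NaCl, BSA, Tween 20, TCEP. Compounds preincubated 2 h at 37 deg C, then glutathione donor/nickel acceptor beads added for 1 h at 37 deg C in dark.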
Six1-Eya2 blk = inhibitors of human Six1/Eya2 interaction; Q15475+O00167; AlphaScreen GST-Six1/His-Eya2 binding, biochemical; stronger effect = lower value; activity change, % (test concentration not listed); hit rate 0.56% among 360,000; AID 651725; in the data active = activity change below about -65%; inconclusive = mostly about -30% to -63%; also: % is scaled to controls: 0 for no effect and ±100 for the full control effect
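AlphaScreen with GST-Six1 and His-Eya2 (5X mix: 250 nM and 500 nM), glutathione donor and nickel acceptor beads; buffer 50 mM Tris pH 8.0, 300 mM NaCl, 1 mM TCEP; 1 h at 37 C in the dark.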
JMJD2A Tudor = inhibitors of human JMJD2A Tudor domain. AlphaScreen JMJD2A-Tudor / H3K4me3 peptide binding. AID 504339. O75164. Potency, µM (top dose mostly 114 µM), for the others: at the highest dose activity change, negative = inhibition, most hits filed as inhibitors. hit rate 4.4% among 390,000; also: potency is read from the fitted curve at half-maximal effect; % is scaled to controls: 0 for no effect and ±100 for the full control effect; nearly all actives have a fitted effect of over 50% in size
Numbers without * were called inactive; u = inconclusive; x = not tested or not shown; [ ] = another dose, or the depositor's remark. Rows were chosen to be rich in hits. Some 10% of all compounds tested hit in one or more screens of this group. Unless noted, calls follow the shape of the dose curve; as a rule, active = well fitted inhibition curve with a large enough effect; inconclusive = small, poorly fitted or top-dose-only effect; inactive = no such curve, though single readings can be large or run the other way.

SMILES	G9a inh	BAZ2B inh	HP1b chromo inh	CtBP-E1A blk	Six1-Eya2 blk	JMJD2A Tudor
COCCCNC(=O)CC1C[C@H](C(=O)N2CCOCC2)[C@@]2(CCC3CCCC3)c3[nH]c4ccc(OC)cc4c3CCN2C1=O (some centres not stated)	x	x	1.9%	4.6	-1.7	-19.4%
C/C(=N\Nc1nc2ccccc2[nH]1)c1ccc2c(c1)OCO2	u	u	u	u	u	39.8µM*
CC(=O)Nc1ccc(-c2nnc(SCC(=O)c3ccc4c(c3)Cc3ccccc3-4)n2C)cc1	22.4µM*	1.4%	4.7%	3.8	-4.0	35.5µM*
CCCCCCCCNCCS(=O)(=O)NCc1ccccc1OC	x	x	68.7%	3.5	-0.1	-11.5%
Nc1ncnc2c1nc(Cl)n2[C@@H]1O[C@H](CO)[C@@H](O)[C@@H]1O	x	x	4.1%[57 µM]	x	x	-12.3%[57.1 µM]
Nc1c(Cl)cc(C2=NCCn3c2c2ccc(C(F)(F)F)cc2[n+]3[O-])cc1Cl	u	u	17.5%	-14.3	-7.6	4.47µM*
COc1cc(NC(=O)CSc2nc(=O)n(CCN3CCOCC3)c3c2CCCC3)cc(OC)c1	-31.1%	13.2%	14.1%	-28.3	-9.9	-17.0%
CCC(=O)N1C(=O)C2(Nc3ccccc3N2)c2ccccc21	3.6%	x	x	x	x	x
CC(=O)OCOC(c1ccc2ccccc2c1)P(=O)(OCOC(C)=O)OCOC(C)=O (configuration not stated)	-0.1%[59 µM]	x	x	x	x	x
Cc1cccc(C)c1NC(=O)CSc1nnc(C2CCCCC2)o1	9.3%	3.4%	11.7%[57 µM]	4.1	5.7	-4.8%
COc1ccccc1NC(=O)CCS(=O)(=O)c1cc2c3c(c1)CCN3C(=O)CC2	20µM*	-2.2%	11.2%	x	x	u
CCn1cc(C(=O)O)c(=O)c2cc(F)c(N3CCNCC3)nc21	3.2%[21.5 µM]	x	50.7%	0.0	0.0	-3.6%
Cc1ccc(S(=O)(=O)N(C(=O)c2ccncc2)c2ccc(OC(=O)c3ccncc3)c3ccccc23)c(C)c1	1.58µM*	u	u	-1.8	-10.6	u
Cc1ccccc1C(=O)NC1CCN(CC(=O)NC2CCCCC2)CC1	-2.3%[59 µM]	11.3%	11.2%	-11.2	-2.9	-5.4%
C#CCN(C)CC/C=C1\c2ccccc2CSc2ccccc21	14.1µM*	u	-20.1%	-12.6	-28.9	-4.6%[11.4 µM]
CCOC(=O)C1CCN(CC(O)COC(CC)c2ccccc2)CC1 (configuration not stated)	-5.4%	-11.1%	45.6%	x	5.0	20.2%
COC(=O)C1C(c2ccc(OC)c(OC)c2)NC(c2ccc(OC)c(OC)c2)C(C(=O)OC)S1(=O)=O (configuration not stated)	-45.3%[59 µM]	-3.9%	9.7%	0.8	0.9	-14.7%
CC1=NN(c2ccccc2)C(=O)/C1=C\c1cn(CCC#N)nc1-c1ccc(Cl)cc1	4.47µM*	u	u	8.6	5.7	u
Cc1ccc(C)c(Nc2ccc3nonc3c2[N+](=O)[O-])c1	u	u	u	-3.5	-1.0	-35.8%
CC(C)C[C@H](NS(=O)(=O)c1ccc(Br)cc1)C(=O)O	-43.8%	4.0%	-6.5%	4.9	3.1	89.1µM*
Cc1ccc(N2C(=O)c3ccc(C(=O)O)cc3C2=O)cc1C	-31.0%[59 µM]	-35.2%	27.4%	1.7	-0.2	-14.1%
COc1ccc(CCNC(=O)/C(=C/c2cccnc2)NC(=O)c2ccccc2)cc1OC	-19.5%	-17.7%	36.0%	x	-4.1	-3.0%[11.4 µM]
CN(C)S(=O)(=O)c1cccc(C(=O)NC(=S)N(CCC#N)Cc2cccnc2)c1	84.1%[59 µM]	9.6%	25.1%	-6.9	0.4	-21.1%
CCCCCCC(=O)N(O)C1CC(=O)N(c2ccc(C)cc2)C1=O (configuration not stated)	1.26µM*	2.8%	u	-13.8	-2.2	14.1µM*
O=[N+]([O-])c1ccc(C[n+]2cccc3ccc4cccnc4c32)cc1	x	12.6µM*	-15.6%	-89.0*	-90.4*	11.2µM*
SMILES	G9a inh	BAZ2B inh	HP1b chromo inh	CtBP-E1A blk	Six1-Eya2 blk	JMJD2A Tudor
O=[N+]([O-])c1ccc(Sc2cccc[n+]2[O-])c2nonc12	0.501µM*	56.2µM*	7.94µM*	-68.2*	-68.2*	20µM*
COc1ccc(OC)c(N2C(=O)c3ccccc3C2c2nnnn2-c2ccc3c(c2)OCCO3)c1 (configuration not stated)	x	x	x	7.1	4.6	x
Cc1ccc(C)c(NC(=O)Cn2nnc(C(=O)NCCc3ccccc3)c2N)c1	u	4.3%[57.1 µM]	12.9%	x	x	-35.3%
O=C1/C(=C/c2ccc(O)c(O)c2)Oc2cc(O)ccc21	u	56.2µM*	-4.4%	-1.2	-26.1	-29.9%
O=C(COc1ccc(S(=O)(=O)N2CCc3ccccc32)cc1Cl)NCc1ccccn1	14.1µM*	79.4µM*	-0.7%	-10.6	-5.7	44.7µM*
COc1ccc(CC(=O)Nc2c(C(=O)N3CCN(c4ncccn4)CC3)oc3ccccc23)cc1OC	2.6%[59 µM]	-12.5%	37.0%	5.6	-1.1	-24.7%
O=C(CCC1CCCNC1)c1ccccc1 (configuration not stated)	50.1µM*	2.6%	x	x	x	x
CCCCn1c(SCC(=O)c2ccc(OC)c(OC)c2)nc2cc(S(N)(=O)=O)ccc21	50.1µM*	-0.6%	23.7%	-5.7	-7.2	-10.3%
Cc1cc(C)c(S(=O)(=O)n2ccc(-c3ccc(OCCN(C)c4ccccn4)cc3)n2)c(C)c1	72.7%[59 µM]	-0.9%	20.9%	-6.4	-1.3	-22.8%[57.1 µM]
CC(=N)c1c(O)c2ccccc2oc1=O	5.4%	-17.5%	19.0%	-3.2	-15.7	-7.7%
C[n+]1ccc2[nH]c3ccccc3c2c1	x	x	x	1.2	4.2	x
CC1=C(C(=O)Nc2ccccc2)C(c2ccccc2[N+](=O)[O-])NC(=O)N1 (configuration not stated)	u	-36.2%	16.7%	x	3.6	-13.8%
Nc1cc(Cl)ccc1N1CCOCC1	-3.7%[2.33 µM]	-35.0%	19.5%	-3.6	-3.9	-26.7%
COc1cccc(NC(=S)Nc2ccc(O)cc2)c1	8.91µM*	u	-19.6%	0.3	-2.6	-20.3%
Oc1cccc(/C=N/Nc2cc(N3CCCC3)nc(N3CCCC3)n2)c1	-9.0%[59 µM]	44.7µM*	u	u	u	56.2µM*
Nc1c(/C=C2/C=CC(=O)C(O)=C2)c(=O)nc2sc(CC(=O)N3CCOCC3)nn12	x	x	u	-20.8	u	20µM*
CN(C)c1ncnc2c1ncn2[C@H]1CN(C2CCCC2)C[C@@H](CO)O1	x	x	x	7.0	9.7	x
CC(=O)N1CC=CC1(C)C(=O)NCc1cc(F)cc(C(F)(F)F)c1 (configuration not stated)	39.8µM*	-5.0%	55.8%	-0.2	1.2	0.0%
C[C@@H]1CC2=C(C(=O)OC(C)(C)O2)[C@H](c2ccc(Cl)cc2)O1	x	x	x	-0.8	-2.8	x
Oc1ccc2c(c1)OCC1(O)Cc3cc(O)c(O)cc3C21 (configuration not stated)	-115.2%[2.33 µM]	x	u	-12.2	-0.5	20µM*
c1ccc(NN=C2c3ccccc3-c3ccccc32)cc1	x	x	2.9%	-9.1	-15.7	-26.9%
O=C(CNc1ccc2ccccc2c1)N/N=C/C=C/c1cccc([N+](=O)[O-])c1	3.16µM*	89.1µM*	15.8%	3.1	-9.0	u
CC1=NN(c2ccccc2)C(=O)/C1=C\c1sccc1C	u	7.08µM*	u	6.0	7.1	u
